In PubChem BioAssay (Tox21):
Results filed as inconclusive are left out. Entries that show only a call come without a potency. The source made the active and inactive calls. The call rests on the fitted dose curve; in most records, active means well fitted inhibition curve with a large enough effect in the signal ratio in the repeat runs (not every such curve was filed as active); inconclusive means weak or mixed curves, or effect the other way; inactive means no such curve, though single readings can be large or run the other way; the % refers to the signal ratio.

These compounds were tested against Glucocorticoid receptor (Homo sapiens) (UniProt P04150) (assay: qHTS assay to identify small molecule antagonists of the glucocorticoid receptor (GR) signaling pathway (AID 720692)). Settings: GR-bla HeLa, beta-lactamase FRET ratio, dexamethasone-stimulated, 18 h; series mostly up to 58.5 µM.
Chain of Glucocorticoid receptor (Homo sapiens) (P04150 whole entry, looked up): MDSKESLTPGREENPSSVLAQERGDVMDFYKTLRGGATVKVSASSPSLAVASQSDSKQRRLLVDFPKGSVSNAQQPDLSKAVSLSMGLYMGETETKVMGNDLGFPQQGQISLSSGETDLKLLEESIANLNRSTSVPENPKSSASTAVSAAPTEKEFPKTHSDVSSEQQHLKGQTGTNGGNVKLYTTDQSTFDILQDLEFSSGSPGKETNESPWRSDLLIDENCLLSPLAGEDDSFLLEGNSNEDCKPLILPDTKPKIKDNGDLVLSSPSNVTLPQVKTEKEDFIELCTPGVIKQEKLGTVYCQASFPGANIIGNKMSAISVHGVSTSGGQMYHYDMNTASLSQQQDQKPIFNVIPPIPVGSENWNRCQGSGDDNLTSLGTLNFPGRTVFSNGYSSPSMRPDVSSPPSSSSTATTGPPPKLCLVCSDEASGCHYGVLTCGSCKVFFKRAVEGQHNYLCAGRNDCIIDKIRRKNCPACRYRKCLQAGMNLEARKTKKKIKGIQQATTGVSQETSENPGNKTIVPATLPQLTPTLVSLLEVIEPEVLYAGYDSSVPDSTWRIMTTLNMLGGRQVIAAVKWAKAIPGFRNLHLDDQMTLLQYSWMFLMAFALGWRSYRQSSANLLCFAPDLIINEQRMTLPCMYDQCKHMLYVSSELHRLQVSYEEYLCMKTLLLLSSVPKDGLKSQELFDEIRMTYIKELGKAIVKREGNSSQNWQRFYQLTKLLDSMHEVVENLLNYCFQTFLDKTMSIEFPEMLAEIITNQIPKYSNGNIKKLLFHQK
How it was run: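 Cells plated, rested 4 h at 37 C/5% CO2; compounds in DMSO pin-transferred; dexamethasone added to 5 nM final; 18 h at 37 C; B/G FRET substrate added, 2 h room temperature; fluorescence measured.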
Potency means the concentration at half of the fitted maximal effect.

Compound	Potency
CC1CC(CC2CCC(N)C(C)C2)CCC1N (configuration not stated)	inactive
II	inactive
CCCCCCCCOC(=O)c1ccc(C(=O)OCCCCCCCC)c(C(=O)OCCCCCCCC)c1	inactive
Brc1ccc(Oc2ccccc2)cc1	inactive
CC/C(=N\OC/C=C/Cl)C1=C(O)CC(C2CCOCC2)CC1=O (configuration not stated)	inactive
COC(=O)C(Cl)C(=O)OC	inactive
O=[N+]([O-])c1ccccc1CCl	inactive
Nc1nc(N)nc(N)n1	inactive
c1ccc(CN2CCNCC2)cc1	inactive
CCCCCCCCCC(=O)O[C@H]1CC[C@H]2[C@@H]3CCC4=CC(=O)CC[C@@H]4[C@H]3CC[C@]12C	9.52 µM (active)
C=CCC1([C@H](C)CCC)C(=O)NC(=O)NC1=O	inactive
CN1C(=O)NC(=O)C(C)(C2=CCCCC2)C1=O (configuration not stated)	inactive
